Drawing on PubChem BioAssay AID743156 (Broad Institute, 2013), this text covers inhibition for 17 molecules.

A word on the inhibition: it is the drop in the measured response relative to a control, in per cent.

Some of the results follow. Active and inactive are the calls of the source.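 Rule for the calls: active = mean inhibition across replicates of at least 20% with every single replicate also at 20% or more; inconclusive = mean inhibition at least 20% but some replicate falls below 20%; inactive = mean inhibition under 20% and not all replicates reach it.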

The assay concerns PglD UDP-4-amino-sugar N-acetyltransferase (Campylobacter jejuni). In words: inhibition of C. jejuni PglD N-acetyltransferase – biochemical, DTNB absorbance, single point, cherry-picked samples, confirmation (AID 743156).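 Note: initial rate of CoA release by acetyl transfer from AcCoA to the UDP-4-amino sugar; 0% = median of neutral control wells and 100% = median of positive control wells.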 The following applies: Purified C. jejuni PglD, DTNB absorbance 412 nm; at 20 µM; active compounds read high.
Consider `COc1ccc(NC(=O)C2=NNC(=O)CC2)cc1S(=O)(=O)N1CCCCC1`, for which the inhibition was -3.63% (inactive).

As to `CCCOc1ccc(F)cc1-c1cc(C(=O)Nc2ccc(F)cc2)[nH]n1`, the inhibition is 3.61% (inactive).

With `C=CCOC(=O)C1=C(C)NC(SCC(=O)OCC)=C(C#N)C1c1ccc(C)cc1` (configuration not stated), the inhibition is 0.793% (inactive).

As for `Cc1ccc(C2=C/C(=C\c3cccnc3)C(=O)O2)cc1`, the inhibition is 7.97% (inactive).

Turning to `O=C(NCc1ccncc1)C1CCN(C(=O)c2cccc(Cl)c2)CC1`, the inhibition was 2.21% (inactive).

As for `CC(C)CCNC(=O)c1ccc2c(Cl)c3c(nc2c1)CCC3`, the inhibition is 2.89% (inactive).

On to `CCOc1ccc(OCc2ccc(C(=O)N(C)c3ccccc3)o2)cc1`, for which the inhibition was 1.37% (inactive).

Take `CC(C)(C)c1ccc(CN2C(=O)c3ccccc3S2(=O)=O)cc1`: the inhibition was 2.98% (inactive).

For `Cc1ccc(NC(=O)CNCc2ccccn2)cc1S(=O)(=O)N(C)C`, the inhibition is -5.07% (inactive).

In the case of `O=C(Nc1ccc(Sc2ccc(Br)cc2)cc1)c1ccco1`, the inhibition was 11.2% (inactive).

`CCCCC(=O)Nc1ccc(C(=O)NCCCn2ccnc2)cc1`: the inhibition was -0.586% (inactive).

`CC(NC(=O)c1ccc(Cl)cc1)C(=O)N1CCCCC1` (configuration not stated): the inhibition was 0.85% (inactive).

Consider `C=CC1=C(C(=O)O)N2C(=O)[C@@H](NC(=O)/C(=N/OCC(=O)O)c3csc(N)n3)[C@H]2SC1`, for which the inhibition was 37.4% (active).

For the molecule `CSc1ccc(S(=O)(=O)NCc2ccc(Cl)cc2)cc1`, the inhibition is 3.66% (inactive).

`Cc1ccc(S(=O)(=O)N2CCC(C(=O)NCC3CCCO3)CC2)cc1` (configuration not stated): the inhibition is -10.7% (inactive).

In the case of `CC(=O)Nc1ccc(OC(=O)COc2ccc(Br)cc2)cc1`, the inhibition is 1.84% (inactive).

Turning to `O=S1(=O)CC(NCc2ccccc2)C(Nc2ccc(Cl)cc2)C1` (configuration not stated), the inhibition was -7.57% (inactive).
